target: T1, Eip93f (Drosophila melanogaster, UniProt Q9VD60 752-830); experiment: FP; 33 mM phosphate pH 7.0, 90 mM NaCl, 0.01% Tween 20, 0.1 mM DTT, 0.5% agarose; room temperature; settings: tags: N-GST (pGEX-6P-1, kept); dsDNA, one strand shown
T1 sequence: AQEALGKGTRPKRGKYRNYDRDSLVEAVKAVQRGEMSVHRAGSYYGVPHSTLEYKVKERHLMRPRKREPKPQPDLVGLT

Q: For CATAGACGAAAATCG, which binding signal is on record?
A: The binding signal was 3.01 Kd / Kd of best base at the position.

Q: How did the binding signal turn out when CATAGCTGAAAATCG was run?
A: The binding signal was 4.47 Kd / Kd of best base at the position.

Q: How did the binding signal turn out when CATAGCCCAAAATCG was run?
A: The binding signal was 1.29 Kd / Kd of best base at the position.

Q: With CATAGCCGAAAAACG as the sequence, how does the binding signal read?
A: The binding signal was 1.54 Kd / Kd of best base at the position.

Q: CATAGCCGAAAATCC was tested. Which binding signal did it give?
A: Its binding signal is 1.04 Kd / Kd of best base at the position.

Q: With CATAACCGAAAATCG as the sequence, how does the binding signal read?
A: Its binding signal is 1.73 Kd / Kd of best base at the position.

Q: How did the binding signal turn out when CATATCCGAAAATCG was run?
A: Its binding signal is 1.8 Kd / Kd of best base at the position.

Q: Which binding signal does the source give for CCTAGCCGAAAATCG here?
A: Its binding signal is 1.59 Kd / Kd of best base at the position.

Q: For CATAGGCGAAAATCG, which binding signal is on record?
A: Its binding signal is 3.03 Kd / Kd of best base at the position.

Q: For CATAGCCGTAAATCG, which binding signal is on record?
A: The binding signal was 13.1 Kd / Kd of best base at the position.

Q: With CATAGCCGAAGATCG as the sequence, how does the binding signal read?
A: Its binding signal is 9.46 Kd / Kd of best base at the position.

Q: Which binding signal does the source give for CATAGCCGAAAATCA here?
A: The binding signal was 1.07 Kd / Kd of best base at the position.

Q: With CATAGCCTAAAATCG as the sequence, how does the binding signal read?
A: Its binding signal is 1.82 Kd / Kd of best base at the position.

Q: Which binding signal does the source give for CATAGCCGAATATCG here?
A: The binding signal was 2.21 Kd / Kd of best base at the position.

Q: Which binding signal does the source give for CATAGCCGAAAATCT here?
A: Its binding signal is 1.07 Kd / Kd of best base at the position.

Q: Which binding signal does the source give for CATAGTCGAAAATCG here?
A: The binding signal was 1.92 Kd / Kd of best base at the position.

Q: Which binding signal does the source give for CATACCCGAAAATCG here?
A: The binding signal was 1.36 Kd / Kd of best base at the position.

Q: Which binding signal does the source give for CATAGCCGAAAACCG here?
A: The binding signal was 1.78 Kd / Kd of best base at the position.

Q: Which binding signal does the source give for CTTAGCCGAAAATCG here?
A: The binding signal was 1.14 Kd / Kd of best base at the position.

Q: Which binding signal does the source give for CATAGCCGAAAATGG here?
A: Its binding signal is 1.42 Kd / Kd of best base at the position.

Q: For CAGAGCCGAAAATCG, which binding signal is on record?
A: The binding signal was 1.49 Kd / Kd of best base at the position.

Q: How did the binding signal turn out when CATAGCGGAAAATCG was run?
A: The binding signal was 16.4 Kd / Kd of best base at the position.

Q: How did the binding signal turn out when CATAGCCGGAAATCG was run?
A: The binding signal was 7 Kd / Kd of best base at the position.

Q: Which binding signal does the source give for CATAGCCGCAAATCG here?
A: Its binding signal is 20 Kd / Kd of best base at the position.

Q: For GATAGCCGAAAATCG, which binding signal is on record?
A: The binding signal was 1.29 Kd / Kd of best base at the position.

Q: For CATAGCCGAAAGTCG, which binding signal is on record?
A: Its binding signal is 2.41 Kd / Kd of best base at the position.

Q: With CATAGCCGAAATTCG as the sequence, how does the binding signal read?
A: The binding signal was 1.52 Kd / Kd of best base at the position.

Q: With CATAGCCGAAAATTG as the sequence, how does the binding signal read?
A: Its binding signal is 1.35 Kd / Kd of best base at the position.

Q: With AATAGCCGAAAATCG as the sequence, how does the binding signal read?
A: The binding signal was 1.22 Kd / Kd of best base at the position.

Q: For CATAGCCGACAATCG, which binding signal is on record?
A: Its binding signal is 20.2 Kd / Kd of best base at the position.

Q: For CATAGCCGAACATCG, which binding signal is on record?
A: The binding signal was 5.65 Kd / Kd of best base at the position.

Q: How did the binding signal turn out when CATGGCCGAAAATCG was run?
A: The binding signal was 1.39 Kd / Kd of best base at the position.

Q: Which binding signal does the source give for CATAGCCGAAAATAG here?
A: Its binding signal is 1.65 Kd / Kd of best base at the position.

Q: With CAAAGCCGAAAATCG as the sequence, how does the binding signal read?
A: The binding signal was 1.57 Kd / Kd of best base at the position.

Q: For CATTGCCGAAAATCG, which binding signal is on record?
A: Its binding signal is 1.02 Kd / Kd of best base at the position.

Q: How did the binding signal turn out when TATAGCCGAAAATCG was run?
A: The binding signal was 1.35 Kd / Kd of best base at the position.

Q: For CATAGCCGAAAAGCG, which binding signal is on record?
A: The binding signal was 1.89 Kd / Kd of best base at the position.

Q: With CGTAGCCGAAAATCG as the sequence, how does the binding signal read?
A: The binding signal was 1.39 Kd / Kd of best base at the position.

Q: With CATAGCCGAAACTCG as the sequence, how does the binding signal read?
A: Its binding signal is 2.54 Kd / Kd of best base at the position.

Q: With CATAGCCGATAATCG as the sequence, how does the binding signal read?
A: Its binding signal is 12.1 Kd / Kd of best base at the position.
